High-throughput results: PubChem, Corson Lab, School of Medicine, Indiana University
FECH block = human FECH heme synthesis enzyme inhibition | P22830 | purified FECH, Ni-mesoporphyrin absorbance 550 nm | calls only at 10 µM (by protocol) | actives 3.3% (n = 20,000);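 active means enzyme reaction rate more than 3 SD below the solvent-only control wells on the same plate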;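 further: lower slope than DMSO wells means FECH inhibition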
The depositor's hits bear a star. The sample as a whole holds a higher share of hits than the screen did.

What do the screens show for `Cc1sc2nc(CCN)nc(N3C[C@@H]4C[C@H](C3)c3cccc(=O)n3C4)c2c1C`?
FECH block: inactive

Results for c1cc(C2NCCc3[nH]cnc32)c2cc[nH]c2c1 (stereo not given) ?
FECH block: inactive

Results for Cc1ccc(C)c(Cn2cccc(C(=O)Nc3cc(C)on3)c2=O)c1 ?
FECH block: inactive

What do the screens show for `COc1cccc([C@@H]2CN(c3ccncc3)[C@@H]3C4CCN(CC4)[C@@H]32)c1`?
FECH block: inactive

Results for O=C(Nc1ccon1)c1cccn(Cc2cccc(Cl)c2)c1=O ?
FECH block: active

How did Cc1ccccc1CN1CCCN(Cc2ccc(Cl)cc2)S1(=O)=O do in these assays?
FECH block: inactive

Results for NC(=O)c1ccc(NC(=O)c2cccn(Cc3cccc(Cl)c3)c2=O)cc1 ?
FECH block: inactive

Results for O=S1(=O)N(Cc2ccc(Cl)cc2)CCCN1Cc1ccccc1Cl ?
FECH block: active

What do the screens show for `Cc1ccc(CN2CCCN(Cc3ccccc3C)S2(=O)=O)cc1`?
FECH block: inactive

What do the screens show for `CCC(C)NC(=O)CN1CCCN(Cc2ccc(C)cc2)S1(=O)=O` (stereo not given)?
FECH block: inactive
